PubChem BioAssay AID2401 (Southern Research Specialized Biocontainment Screening …, 2010)
In all, about 2,200 compounds went through this assay and about 530 (24%) were called active.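 How the source made its calls: active means inhibition above a set limit at one or more concentrations of the dose series; inactive means inhibition under that limit at every dose.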 The list is a sample of the results. Measured potencies and affinities stand elsewhere.

test: S. Typhimurium nonspecific reporter signal inhibition – Salmonella Typhimurium, GFP fluorescence, counter-screen for PhoP regulon inhibitor project, dose response (AID 2401); details: 4 h; series mostly up to 150 µM;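 further: S. typhimurium with Mg-insensitive nmpC-GFP reporter grown at 10 µM Mg2+; drop in reporter fluorescence reflects general culture growth inhibition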

Row | Structure (SMILES) | outcome
1 | CCN1CCN(c2oc(COc3ccc(Cl)cc3)nc2C#N)CC1 | inactive
2 | COc1ccc(NC(=O)C(Sc2nnc(-c3ccncc3)n2-c2ccccc2C)c2ccccc2)cc1Cl (stereo not drawn) | inactive
3 | Cc1ccc(S(=O)(=O)NC2c3cccc4cccc(c34)C2Sc2n[nH]c(N)n2)cc1 (stereo not drawn) | inactive
4 | Cc1ccc(S(=O)(=O)N2C(=O)CCC2C(=O)N2CCN(C)CC2)cc1 (stereo not drawn) | inactive
5 | Cc1cccc(C=Nc2ccc3c(c2)oc2ccccc23)c1O | inactive
6 | COc1ccc2cc(C)c3nnc(SCC(=O)Nc4nc(-c5ccccc5)cs4)n3c2c1 | inactive
7 | c1ccc2cc(CSCc3nc4ccccc4[nH]3)ccc2c1 | inactive
8 | CN(C(=O)c1ccc2c(c1)OCO2)C1(C(=O)NC2CCCCC2)CCCCC1 | inactive
9 | CC(=O)Nc1ccc(C(=O)Nc2nc(-c3cc(C)n(Cc4ccccc4)c3C)cs2)cc1 | inactive
10 | O=C(CSc1nc2ccccc2o1)Nc1ccc(N2CCOCC2)c(Cl)c1 | inactive
11 | N#Cc1nc(-c2ccco2)oc1NCCCN1CCOCC1 | inactive
12 | N#C/C(=C\c1c(Cl)cccc1Cl)c1nc2ccccc2[nH]1 | inactive
13 | S=C(NN=C1C2CC3CC(C2)CC1C3)Nc1ccccc1 | inactive
14 | C=CCNc1ncnc2c1[nH]c1ccc(C)cc12 | inactive
15 | Cc1ccc2[nH]c3c(NCc4ccccc4)ncnc3c2c1 | inactive
16 | COc1cccc(-c2nnc(SCC(=O)Nc3ccc(OC)c(OC)c3)n2N)c1 | inactive
17 | Cc1ccc(C=Nc2ccccc2C(N)=O)s1 | inactive

Row | Structure (SMILES) | outcome
18 | CC1(C)CC(=O)C=C(Nc2ccc(Br)cn2)C1 | inactive
19 | S=C(NCc1cccnc1)Nc1cccc(Cl)c1 | inactive
20 | Cc1ccc(NC(=S)NCc2cccnc2)cc1 | inactive
21 | OC(COCc1cccs1)CN1CCN(c2ccccn2)CC1 (stereo not drawn) | inactive
22 | Cc1oc(CC(C)C)c(CN)c1C(=O)O | inactive
23 | Cc1nc(N)sc1Cc1ccc2c(c1)OCO2 | inactive
24 | CC(=O)Nc1cccc(OCC(=O)Nc2ccc(F)cc2)c1 | inactive
25 | CC(=O)Nc1cccc(OC(=O)c2ccoc2C)c1 | inactive
26 | CCN(CC)c1nc2n(c(=O)n1)CCO2 | inactive
27 | Cc1ccccc1Nc1nc(-c2sc(NC(=O)c3cccc(Cl)c3)nc2C)cs1 | inactive
28 | Cc1cc(O)ccc1Nc1nc2ccccc2nc1Nc1ccc(O)cc1C | inactive
29 | Cc1ccc(O)c(-c2cc(-c3cccc(F)c3)n[nH]2)c1 | inactive
30 | C=CCNC(=O)C(=O)NN=C1CCN(C)CC1 | inactive
31 | N#CCOC(=O)c1sccc1-n1cccc1 | inactive
32 | O=C(Cc1ccccc1)Nc1cccc(N2C(=O)C=CC2=O)c1 | inactive
33 | Cc1ccc(C2NNC(=O)C2NC(=O)c2ccccc2)cc1 (stereo not drawn) | inactive
